# MITF act = increases MITF-driven TRPM1 promoter luciferase signal; activation, % at 12.5 µM; AID 588334; 300,000 compounds, 0.75% hits; SK-MEL-5 TRPM1-promoter luciferase, 24 h; % of positive control, neutral wells = 0;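 active = mean activation of at least 80% with every replicate also reaching 80%; inconclusive = mean reaches 80% but some replicate falls short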;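 also: 0% = neutral control wells and 100% = parthenolide positive control wells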
# Wnt act = activators of Wnt/beta-catenin signaling; Wnt/beta-catenin reporter cell assay, activator, plate reader; activation, % at 9.35 µM; 300,000 compounds, 1.2% hits; in the data active = activation above about 30%, passing the limit was not always enough; inconclusive = no clear call, values can overlap the other calls;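 also: 0% = neutral control wells and 100% = positive control wells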
# esBAF inh = inhibitors of esBAF chromatin remodeling in mouse ES cells; reporter increase, % at 12.5 µM; Bmi1-luciferase knock-in reporter, 24 h; 100% = twice the neutral-well signal; 350,000 compounds, 2% hits; AID 602393; in the data active = activation above about 40%; inconclusive = no clear call, values can overlap the other calls;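 also: 0% = median of the plate's neutral control wells and 100% = double that signal; a rise in the Bmi1 reporter signal indicates esBAF inhibition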
# HSF1 inh = HSF1 inhibition. NIH3T3-HGL HSE-luciferase, MG132-induced, luminescence 8 h; hits give low values. activity change, negative = inhibition, % at 7.5 µM (by protocol). 300,000 compounds, 0.77% hits. AID 2098;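 active = more than half of replicate wells show activity change below -50%, luminescence cut by over half; inconclusive = some wells, but at most half, below -50%; inactive = no replicate well below -50%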;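 also: luciferase reports HSF-1 transcriptional activity via heat shock element; 0% = median of DMSO wells and -100% = zero luminescence signal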
# HSF1 activator = increases HSF-1 driven luciferase reporter signal. NIH3T3-HGL HSF-1 luciferase reporter, MG132, 8 h; 100% = twice DMSO control signal. activation, % at 9 µM. AID 504408. 300,000 compounds, 1.7% hits;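 active = mean replicate activation of at least 50% with a set share of replicates each reaching 50%; inconclusive = only one of those two conditions met; inactive = mean below 50% and too few replicates reaching it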;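 also: 0% = median of the neutral control wells and 100% = twice that signal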
# SMARCA2 activ = SMARCA2 function activation, primary screen | 370,000 compounds, 1% hits | MG213 cells, MMTV-luciferase reporter, dexamethasone, overnight | activation, % at 9.1 µM; in the data active = activation above about 7.8%;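 also: 0% = vehicle wells and 100% = reference activator wells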
# Active calls of the source: *; ? = inconclusive; nt = no result shown. Most compounds without a hit are left out; they make up all but 4.3% or so of the library.
SMILES,MITF act,Wnt act,esBAF inh,HSF1 inh,HSF1 activator,SMARCA2 activ
CCCN1[C@@H]2c3ccc(C4=CCCCC4)c(=O)n3C[C@@H]2[C@@H](CO)[C@@H]1C(=O)OC,nt,nt,1.4,nt,nt,nt
CCC(=O)Nc1ccc2c(c1)OC[C@@H](C)N(C(=O)Cc1cccnc1)C[C@@H](C)[C@@H](OC)CN(C)C2=O,nt,nt,-7.7,nt,nt,nt
Cc1ccc(-c2ccc3c(c2)O[C@H](CN(C)C(=O)Nc2ccc(F)cc2)[C@H](C)CN([C@H](C)CO)S3(=O)=O)cc1,nt,nt,-0.4,nt,nt,nt
Cc1cn(-c2ccc(Br)cc2)[nH]c1=O,23.3,11.2,51.8*,19.6,26.1,2.5
Cc1ccc(S(=O)(=O)NCC[C@@H]2CC[C@@H](NC(=O)NC(C)C)[C@@H](CO)O2)cc1,nt,nt,0.4,nt,nt,nt
COc1cccc(-c2cnc3c(NC=O)cc(-c4ccc(O)c(OC)c4)cn23)c1,nt,1.3,-2.6,nt,nt,4.2
O=C(Nc1nnc(SCc2ccccc2)s1)C1=COCCO1,63.3,-5.3,66.7*,14.3,22.0,4.0
O=C(Nc1ccc2nc(-c3ccc(Br)o3)[nH]c2c1)c1ccco1,37.6,nt,64.5*,20.3,25.9,6.6
O=S(=O)(Cc1ccccc1)NCC[C@H]1CC[C@@H](NS(=O)(=O)c2ccc(F)cc2)[C@@H](CO)O1,nt,nt,9.1,nt,nt,nt
O=C(C1CC1)N1C[C@H]2[C@@H](c3ccccc31)[C@H](CO)N2S(=O)(=O)c1ccccc1,nt,nt,0.2,nt,nt,nt
CCCNC(=O)[C@@H]1[C@@H](CO)[C@@H]2Cn3c(ccc(/C=C/c4ccccc4)c3=O)[C@H]1N2C(=O)c1cccnc1,nt,nt,-2.7,nt,nt,nt
CC1(C)CC2CC(C)(CN2C(=O)CCCN2C(=O)c3ccccc3C2=O)C1 (stereo not given),-5.2,nt,-7.3,-56.6*,-68.6,-0.3
c1cc2c(cc1CNc1ccc(N3CCOCC3)cc1)OCO2,74.6,7.7,68.8*,nt,nt,0.7
CCn1c(=O)c(C(=O)Nc2ccccc2F)c(O)c2ccccc21,nt,0.2,39.5,-77.8*,-82.0,-1.5
CC(C)c1cc(O)c(-c2ccccc2)c(=O)n1-c1ccc(Cl)cc1,nt,-4.2,-3.5,-9.4,-11.3,-4.9
COc1ccc(C(=O)NCc2ccc(N3CCN(C)CC3)cc2)cc1,-4.3,-1.3,-0.2,0.8,13.2,-1.4
COc1cc(C(=O)ON=C2C=C(C)C(=O)C(C)=C2)cc(OC)c1OC,-8.8,-1.9,nt,6.8,37.1,-1.6
Nc1ccc(-c2nc3ccc(N)cc3s2)cc1,3.0,25.6,-69.8,4.1,7.2,0.9
N#Cc1nc(-c2cccs2)oc1NCc1ccc(Cl)cc1,10.4,nt,nt,16.3,62.9*,-3.1
COc1ccc(N=c2cc(-c3ccc(OC)cc3)oc3ccccc23)cc1,20.3,118.8*,nt,-5.5,-7.4,0.1
O=c1[nH]c(Cc2cccs2)nc2scc(-c3ccc(Cl)cc3)c12,94.2*,20.4,72.2*,16.4,12.5,-3.4
COc1ccc(CCNC(=O)CN2C(=O)CSc3ccc(S(=O)(=O)N4CCOCC4)cc32)cc1OC,3.6,-1.8,-4.4,3.0,14.0,0.8
O=c1c2ccccc2oc2ccc(-c3ccc4cc[nH]c4c3)cc12,103.6*,nt,-1.8,nt,nt,nt
COc1ccc(-c2c(C)nc3c(-c4ccccn4)cnn3c2N)cc1,nt,22.4,26.3,-12.7,-8.9,5.8
Cc1ccc(NC(=O)CN(C)C(=O)c2cc3c(s2)CCCCC3)cc1,8.2,-0.2,-5.6,nt,nt,-4.2
SMILES,MITF act,Wnt act,esBAF inh,HSF1 inh,HSF1 activator,SMARCA2 activ
O=C(/C=C/Nc1ccccc1O)c1ccco1,44.4,52.3*,nt,24.4,32.3,3.8
Cc1nc2scc(-c3ccc(Cl)cc3)c2c(=O)n1N,8.7,-6.2,nt,68.2,94.5*,-2.7
COc1ccc(-n2cc3ccc([N+](=O)[O-])cc3n2)cc1,23.2,41.3*,nt,17.3,?,1.4
CN1C(=O)c2cc(NC(=O)C3CCCCC3)ccc2OC[C@H]2O[C@H](CC(=O)NCCc3ccncc3)CC[C@@H]21,nt,nt,2.2,nt,nt,nt
CCC(C)[C@H](NC(=O)NCc1cccc(OC)c1)C(=O)O (stereo not given in full),7.2,nt,-0.9,-83.0*,-86.1,0.6
O=[N+]([O-])c1ccc(O)c(/C=N/Nc2ccccc2Cl)c1,35.3,?,47.1*,6.3,25.4,1.2
COc1ccc(/C=C/c2nc3ccccc3n2Cc2ccccc2OC)cc1,18.1,-13.5,nt,21.1,67.7*,1.8

# Source: PubChem
